This is an account of results in PubChem BioAssay.

Activity calls are given as the source filed them.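 Rule for the calls, unless noted: active = inhibition above 20% together with a positive visual image hit; inconclusive = visual image hit but inhibition not above 20%; inactive = no visual image hit.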

The term inhibition denotes the relative decrease from the control value, in per cent.

Test [1] in a line: inhibitors of TNFa-induced NFkB p65 translocation, primary screen, imaging, HUVEC, MLSMR starter and 10KST1 sets (AID 438).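 For inhibition: signal is the nuclear over cytoplasmic p65 intensity ratio per well.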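 Note: compound added about 3h40 before a 20 min TNFalpha stimulation.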 Conditions: HUVEC TNFa-induced p65 nuclear translocation; cell count: measured here: nuclei count (cytotoxicity indicator), at 2.08 µM; inhibition: at 2 µM, stronger effect = higher value, 0% TNFa-plus-vehicle, 100% no-TNFa wells.
Test [2] in a line: inhibitors of mutant huntingtin aggregation, primary screen, imaging, exon1htt(103Q)mCFP cells, high-content imaging (AID 483;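 active = visual image review flags a hit and inhibition of aggregation exceeds 20%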;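 note: compound exposure lasted 3 days before fixation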;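 for nuclei count: percent of the per-plate median nuclei count of sample wells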). The note with it: exon1htt(103Q)mCFP cell line, aggregate imaging, at 2 µM; inhibition of aggregation: stronger effect = higher value; nuclei count: measured here: cell count, toxicity.
Test [3] is described as follows: inhibitors of E-selectin induction by TNFa, primary screen, imaging, HUVEC, immunofluorescence, MLSMR starter and 10KST1 sets (AID 487;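 active = visually confirmed hit in the image check and inhibition above 20%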;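 for inhibition: signal is fraction of cell area covered by stained E-selectin grains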;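 for nuclei count: 100% = median nuclei count of all wells on the same plate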). The note with it: HUVEC TNFalpha-induced E-selectin immunofluorescence imaging, at 2 µM; inhibition: stronger effect = higher value; nuclei count: measured here: cell number, toxicity.
Test [4] in a line: DUSP6 inhibitors restoring Erk phosphorylation by chemical complementation, primary imaging in DUSP6-transfected HeLa (AID 609;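 active = compounds giving at least 50% inhibition in the cell-based MKP-3 phosphatase rescue imaging test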;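 for inhibition: phospho-Erk level distribution per well compared with pooled transfected vehicle control wells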). Conditions: HeLa MKP-3 transfected, phospho-Erk imaging KS statistic, at 10 µM, cells stimulated with TPA for 15 min.
Test [5] has as its target Dual specificity protein phosphatase 6 (Homo sapiens) (UniProt Q16828). The test is described as above. Conditions: HeLa MKP-3 transfected, phospho-Erk imaging KS statistic; at 10 µM; stronger effect = higher value; cells stimulated with TPA for 15 min.
Test [6] has as its target Voltage-gated potassium channel subunit beta-2 (Rattus norvegicus) (UniProt P62483). The experiment in a line: KvBeta enzyme negative modulators, primary screen, biochemical, NADPH fluorescence (AID 622;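 active = fluorescence slope higher than the sample average by over 3 SD, cut at about -0.22 in these data, passing the limit was not always enough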;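 note: slope of raw intensity against log time taken from 70 to 1610 s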). Conditions: recombinant KvBeta, 4-cyanobenzaldehyde reduction, at 10 µM, stronger effect = higher value.
Test [7] shares this target. Put plainly: KvBeta positive modulators, primary screen, biochemical, NADPH fluorescence (AID 623;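 active = NADPH fluorescence slope more negative than the mean of all samples by about 3 SD, 99.7% confidence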;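 note: fluorescence intensity change per second fitted from 20 to 320 s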). Conditions: Recombinant KvBeta, NADPH fluorescence decrease slope, 10 min; at 10 µM; stronger effect = lower value.
Test [8] has as its target Muscarinic acetylcholine receptor M4 (Homo sapiens) (UniProt P08173). The experiment in a line: compounds altering M4/GIRK thallium flux, either direction, primary screen, M4 allosteric agonist project, cell-based, HEK293 M4/GIRK, BTC-AM (AID 625;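 active = fluorescence slope after compound addition differing from the mean of all tested samples at 99.7% confidence, mostly higher but some lower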;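 note: thallium influx through GIRK channels coupled to M4 in HEK293 cells with BTC-AM dye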). The note with it: at 10 µM, actives lie on both sides.
Test [9] can be described thus: inhibitors of larval lipid processing in zebrafish, primary screen, whole organism, PED6 fluorescence, gall bladder and intestine (AID 686;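 active = a full or partial loss of lipid-probe fluorescence in the fish gall bladder, intestine or both, judged by eye; inactive = no fluorescence loss, or compound toxic to the fish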;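 note: larvae 5 to 7 days old with five fish per well; signal comes from phospholipase A2 cleavage of quenched PED6 carried via bile; overnight exposure to compound and PED6 before scoring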). Conditions: Zebrafish larvae PED6 lipid processing, fluorescence scoring; screened at 20 µM (by protocol).
Test [10] is described as follows: inhibitors of Chlamydomonas gravitaxis, primary screen, whole organism, Chlamydomonas reinhardtii, WT vs cilia-less mutant, absorbance, 96-well (AID 463189;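 active = inhibition at or above 50% relative to wild type and mutant plate controls; inactive = inhibition below 50%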;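 note: 0% = wild type cc124 cells in DMSO and 100% = ciliumless bld1 mutant cells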). The note with it: OD600 absorbance, 2 days, at 10 µM, stronger effect = higher value.
Test [11] is described as follows: inhibitors of Sendai virus-induced IRF3 signaling, primary screen, TLR/RLR signaling modifier project, cell-based, Sendai virus stimulus, luciferase, 10K MLSCN set (AID 602276;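 active = inhibition at or above 50% at 10 µM; inactive = inhibition below 50%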;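 note: firefly luciferase from ISG56 promoter only with Renilla not read in this screen; 0% = Sendai virus plus DMSO and 100% = medium plus DMSO without virus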). Conditions: HEK293 RL24 IRF3 luciferase reporter, at 10 µM, stronger effect = higher value. (In a reporter assay the amount or activity of a reporter protein is the signal.)
A short description of test [12]: inhibitors of poly I:C-induced TLR3 signaling, primary screen, cell-based, poly I:C stimulus, luciferase, 10K MLSCN set (AID 602277;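 active = inhibition of the reporter signal at or above 50%; inactive = inhibition below 50%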). Conditions: HEK293-TLR3 RL24 IRF3 luciferase reporter, at 10 µM, stronger effect = higher value.
The mark [13] stands for this setting: measured here: cell density z-score.
Where [14] appears, read: measured here: nuclear c-Myc green intensity z-score.
The mark [15] stands for this setting: measured here: nuclear pErk red intensity z-score, stronger effect = higher value.

Sequence of Dual specificity protein phosphatase 6 (Homo sapiens) (Q16828 whole entry, looked up): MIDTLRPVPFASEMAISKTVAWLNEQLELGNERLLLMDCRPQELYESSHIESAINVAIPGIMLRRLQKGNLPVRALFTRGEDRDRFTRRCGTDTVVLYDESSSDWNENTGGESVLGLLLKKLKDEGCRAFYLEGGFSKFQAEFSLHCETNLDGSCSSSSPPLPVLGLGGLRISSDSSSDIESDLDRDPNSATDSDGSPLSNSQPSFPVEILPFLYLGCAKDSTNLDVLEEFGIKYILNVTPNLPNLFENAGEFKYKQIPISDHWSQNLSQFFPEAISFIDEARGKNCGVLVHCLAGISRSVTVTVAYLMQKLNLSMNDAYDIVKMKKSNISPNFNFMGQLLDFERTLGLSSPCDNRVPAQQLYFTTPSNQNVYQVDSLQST
Sequence of Voltage-gated potassium channel subunit beta-2 (Rattus norvegicus) (P62483 whole entry, looked up): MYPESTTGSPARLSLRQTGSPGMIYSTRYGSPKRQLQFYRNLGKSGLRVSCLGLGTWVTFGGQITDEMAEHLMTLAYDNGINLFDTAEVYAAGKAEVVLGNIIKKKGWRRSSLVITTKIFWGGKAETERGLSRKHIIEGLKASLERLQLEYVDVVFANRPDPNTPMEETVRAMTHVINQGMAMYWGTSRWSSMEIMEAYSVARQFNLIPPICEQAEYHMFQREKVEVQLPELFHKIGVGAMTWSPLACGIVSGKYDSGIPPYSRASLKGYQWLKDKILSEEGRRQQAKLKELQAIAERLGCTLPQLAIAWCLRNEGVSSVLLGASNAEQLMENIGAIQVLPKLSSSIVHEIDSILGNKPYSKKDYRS
Sequence of Muscarinic acetylcholine receptor M4 (Homo sapiens) (P08173 whole entry, looked up): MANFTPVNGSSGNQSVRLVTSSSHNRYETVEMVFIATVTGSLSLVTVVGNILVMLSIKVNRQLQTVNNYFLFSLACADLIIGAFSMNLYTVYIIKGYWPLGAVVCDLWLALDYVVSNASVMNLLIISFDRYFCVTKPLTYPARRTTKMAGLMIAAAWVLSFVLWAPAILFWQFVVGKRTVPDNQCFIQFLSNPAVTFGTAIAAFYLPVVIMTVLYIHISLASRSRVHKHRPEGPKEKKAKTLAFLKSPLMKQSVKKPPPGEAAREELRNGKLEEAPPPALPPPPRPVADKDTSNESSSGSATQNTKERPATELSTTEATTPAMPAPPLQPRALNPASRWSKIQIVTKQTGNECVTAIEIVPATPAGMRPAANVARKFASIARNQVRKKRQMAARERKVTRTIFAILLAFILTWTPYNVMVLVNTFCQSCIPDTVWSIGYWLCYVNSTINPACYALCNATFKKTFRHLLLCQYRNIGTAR

For the compound `CN(C)/C=C1\N=C(c2ccc(Cl)cc2Cl)OC1=O`, the cell count in test [1] amounted to 698. Also, the inhibition is -4.8% (inactive) in test [1]; -31.3% (inactive) in [3]; 13.2% (inactive) in test [5]; 40.7% (inactive) in test [10]; -61.9% (inactive) in test [11]; -177% (inactive) in test [12]. Moreover, in test [2], the inhibition of aggregation was 8.1% (inactive). Moreover, the nuclei count in test [2] turned out to be 71.7%; in test [3], 120%. Also, the z-score in [4] (setting [13]) was -1.76; in test [4] (setting [14]) it was 2.52; in test [4] (setting [15]), -0.794. Moreover, the fluorescence slope was -0.335 (inactive) in [6] and 0.00537 (inactive) in test [8]. The NADPH fluorescence slope in [7] was -4e-05 (inactive). The compound was classed as inactive in [9].

`O=C1C2ON(c3ccccc3)C(c3cccnc3)C2C(=O)N1c1ccccc1` (stereo not given): the cell count in test [1] amounted to 667. Also, the inhibition was -4.7% (inactive) in test [1]; -28.2% (inactive) in test [3]; 16% (inactive) in [5]; -4.82% (inactive) in [10]; -8.41% (inactive) in [11]; -21.8% (inactive) in test [12]. Moreover, the inhibition of aggregation in [2] is -1.5% (inactive). Moreover, the nuclei count was 104% in test [2] and 130% in [3]. The z-score in test [4] (setting [13]) was 0.476; in [4] (setting [14]), 0.609; in test [4] (setting [15]), -0.133. The figures for the fluorescence slope in [6] and in [8] were -0.503 (inactive) and 0.00593 (inactive), respectively. The NADPH fluorescence slope in test [7] is -2.9e-05 (inactive). Also, the call in [9] was inactive.

With `Cc1ccc2[nH]c3c(N4CCOCC4)ncnc3c2c1`, the cell count in test [1] was determined as 599. In addition, the inhibition in test [1] is -3.9% (inactive); in test [3] it was -12.3% (inactive); in test [5], -1.98% (inactive); in test [10], -1.47% (inactive); in [11], -15.5% (inactive); in test [12] it was -85.9% (inactive). Moreover, the inhibition of aggregation in test [2] was 18.9% (inactive). The nuclei count in [2] was found to be 82.9%; in test [3], 152%. Further, the results for the z-score in [4] (setting [13]), in test [4] (setting [14]) and in test [4] (setting [15]) were -1.33, 0.984 and 0.577, respectively. Moreover, the fluorescence slope is -0.16 (inactive) in [6] and 0.00605 (inactive) in [8]. The NADPH fluorescence slope in [7] was -2.2e-05 (inactive). Besides, the compound was called inactive in test [9].

In the case of `COc1ccccc1C1C(C#N)=C(N)Oc2cc(C)n(Cc3ccccn3)c(=O)c21` (stereo not given), the cell count in test [1] came to 679. In addition, the inhibition in [1] was -2.4% (inactive); in test [3], -46.2% (inactive); in test [5], 0.671% (inactive); in test [10] it was 7.42% (inactive); in test [11] it was -7.32% (inactive); in test [12], 4.86% (inactive). Moreover, in [2], the inhibition of aggregation was 12% (inactive). Besides, the nuclei count in test [2] is 99.3%; in test [3], 122%. For the same compound, the figures for the z-score in test [4] (setting [13]), in test [4] (setting [14]) and in test [4] (setting [15]) were 0.97, -0.155 and -0.154, respectively. The fluorescence slope in test [6] is -0.453 (inactive); in [8], 0.00473 (inactive). The NADPH fluorescence slope in test [7] was -3.2e-05 (inactive). In test [9], the outcome was inactive.

For `O=C(NCc1cccnc1)c1ccc(=O)oc1`, in test [1], the cell count came out at 649. Also, the inhibition in test [1] is -2% (inactive); in [3], 43% (inactive); in [5], 4.37% (inactive); in test [10], 18.7% (inactive); in [11], 10.2% (inactive); in test [12], 11.5% (inactive). Moreover, the inhibition of aggregation in [2] is -18.7% (inactive). Further, the results for the nuclei count in [2] and in test [3] were 103% and 110%, respectively. For the same compound, the z-score in test [4] (setting [13]) is -0.741; in test [4] (setting [14]), 1.41; in test [4] (setting [15]) it was -1.58. In addition, the fluorescence slope in [6] was -0.496 (inactive); in test [8], 0.00411 (inactive). Further, in test [7], the NADPH fluorescence slope was -4.3e-05 (inactive). Moreover, in test [9], the compound was called inactive.
